# PubChem BioAssay (EPA / NIEHS)
# “And” between values parts separate entries of the source, which are not always exact repeats. Equal entries are not always repeated. Inconclusive results are not listed. A structure can be active in one record and inactive in another. The source made the active and inactive calls. How the source made its calls: active means hit-call score of the fitted dose curve at least 0.9, where 1 is the maximum; inconclusive means response in the unintended direction; inactive means score below 0.9.
# Test: Tanguay_ZF_120hpf_TR_legacy: (Legacy) Oregon State University Tanguay Lab 120 Hour Post-fertilization zebrafish Assay for Touch Response (AID 2283667)
# Protocol: Tanguay_ZF_120hpf_legacy is a whole embryo, multiplexed endpoint assay using zebrafish larvae exposed for 120 hours post fertilization on a 96-well plate.Tanguay_ZF_120hpf_TR_legacy is one of one assay component(s) measured or calculated from the Tanguay_ZF_120hpf_legacy assay. It is designed to make measurements of zebrafish development as detected with brightfield microscopy of developing zebrafish embryos.Data from the assay component Tanguay_ZF_120hpf_TR_legacy was analyzed into 1 assay endpoints. This assay endpoint, Tanguay_ZF_120hpf_TR_legacy, was analyzed in the positive analysis fitting direction relative to DMSO as the negative control and baseline of activity. Using a type of morphology reporter, gain-of-signal activity can be used to understand changes in developmentals as they relate to the whole embryo. To generalize the intended target to other relatable targets, this assay endpoint is annotated to the zebrafish development intended target family, where the subfamily is embryonic functional response.
# Zebrafish husbandry: Tropical 5D wild-type adult zebrafish were housed in at an approximate density of 1000 per 100 gallon tank at the Sinnhuber Aquatic Research Laboratory, Oregon State University, Corvallis, OR. Each tank was kept at standard laboratory conditions of 28C on a 14-h light/10-h dark photoperiod in fish water consisting of reverse osmosis water supplemented with a commercially available salt (Instant Ocean). Spawning funnels were placed into the tanks the night prior, and embryos were collected and staged. […] Ten microliters of each row of dilution plate 2 was added to 2 exposure plates. The final DMSO concentration used was 0.64% (vol/vol). Thirty-two embryos were also exposed to 5uM trimethyltin chloride (positive control). Plates were sealed to prevent evaporation and foil covered to reduce light exposure and kept in a 28C incubator. Embryos were statically exposed until 120 hpf. At 24 hpf, embryos were assessed for photomotor response using a custom photomotor response analysis tool (PRAT) and for developmental toxicity endpoints (MO24: mortality at 24 hpf, DP: developmental progression, SM: spontaneous movement, and NC: notochord distortion). At 120 hpf, locomotor activity was measured using Viewpoint Zebralab and assessed for 18 endpoints. Zebrafish acquisition and analysis program (ZAAP), a custom program designed to inventory, acquire, and manage zebrafish data, was used to collect developmental endpoints as either present or absent (i.e., binary responses were recorded). If mortality occurred for an embryo (at either 24 or 120 hpf), the non-mortality endpoints were not measured.
Structure (SMILES),outcome,AC50
CNC(=O)Oc1cccc(N=CN(C)C)c1,inactive,–
CCc1ccc(C(=O)NN(C(=O)c2cc(C)cc(C)c2)C(C)(C)C)cc1,inactive,–
CNC(=O)Oc1ccccc1OC(C)C,inactive,–
CC(C)(C)C(O)C(Oc1ccc(Cl)cc1)n1cncn1 (stereo not given),inactive,41.5 µM (active) and 65.4 µM (active)
COP(=S)(OC)Oc1ccc([N+](=O)[O-])cc1,inactive,–
O=C(NC(=O)c1c(F)cccc1F)Nc1ccc(OC(F)(F)C(F)OC(F)(F)F)c(Cl)c1 (stereo not given),inactive,–
CCC(C)(NC(=O)c1cc(Cl)c(C)c(Cl)c1)C(=O)CCl (stereo not given),–,57800 nM (active)
CCC(C)Nc1c([N+](=O)[O-])cc(C(C)(C)C)cc1[N+](=O)[O-] (stereo not given),inactive,–
O=[N+]([O-])/N=C1\NCCN1Cc1ccc(Cl)nc1,inactive,–
COc1nn(CSP(=S)(OC)OC)c(=O)s1,inactive,–
ClC1C(Cl)C(Cl)C(Cl)C(Cl)C1Cl (stereo not given),inactive,–
N#CN,inactive,–
C[C@H]1[C@H](c2ccc(Cl)cc2)SC(=O)N1C(=O)NC1CCCCC1,inactive,–
CC[C@H](C)[C@H]1O[C@]2(C=C[C@@H]1C)C[C@@H]1C[C@@H](C/C=C(\C)[C@@H](O[C@H]3C[C@H](OC)[C@@H](O[C@H]4C[C@H](OC)[C@@H](O)[C@H](C)O4)[C@H](C)O3)[C@@H](C)/C=C/C=C3\CO[C@@H]4[C@H](O)C(C)=C[C@@H](C(=O)O1)[C@]34O)O2 (tested in a mixture with another compound),–,450 nM (active)
C#CCN1C(=O)COc2cc(F)c(N3C(=O)C4=C(CCCC4)C3=O)cc21,inactive,–
CNC(=O)/C=C(\C)OP(=O)(OC)OC,inactive,–
COP(=O)(OC)OC=C(Cl)Cl,inactive,–
Oc1cc(Cl)ccc1Oc1ccc(Cl)cc1Cl,inactive,–
CCOC1Oc2ccc(OS(C)(=O)=O)cc2C1(C)C (stereo not given),inactive,–
CCCN(CCOc1c(Cl)cc(Cl)cc1Cl)C(=O)n1ccnc1,inactive,–

Structure (SMILES),outcome,AC50
CNC(=O)CSP(=S)(OC)OC,inactive,–
O=S(=O)(O)C(F)(F)C(F)(F)C(F)(F)C(F)(F)C(F)(F)C(F)(F)C(F)(F)C(F)(F)F,–,9.61 µM (active) and 16.3 µM (active) and 13.3 µM (active)
Oc1ccc(Cl)cc1Cc1ccccc1,inactive,–
Cc1[nH]c(=O)n(C(C)(C)C)c(=O)c1Cl,–,7.93 nM (active)
CCCN(CCC)c1c([N+](=O)[O-])cc(C(F)(F)F)cc1[N+](=O)[O-],inactive,–
O=S1OCC2C(CO1)C1(Cl)C(Cl)=C(Cl)C2(Cl)C1(Cl)Cl (stereo not given),inactive,–
O=C(O)CCCOc1ccc(Cl)cc1Cl,inactive,–
CC(C)(C)C(O)/C(=C\c1ccc(Cl)cc1Cl)n1cncn1 (stereo not given),inactive,–
O=[N+]([O-])c1c(Cl)c(Cl)c(Cl)c(Cl)c1Cl,inactive,–
CC(C)N(C(=O)COc1nnc(C(F)(F)F)s1)c1ccc(F)cc1,inactive,–
CC(C)OC(=O)Nc1cccc(Cl)c1,inactive,–
CCOCN(C(=O)CCl)c1c(C)cccc1CC,inactive,–
CC1(c2ccc(Oc3ccccc3)cc2)OC(=O)N(Nc2ccccc2)C1=O (stereo not given),inactive,–
O=C(Nc1ccccc1)Nc1cnns1,inactive,–
CN1CSC(=S)N(C)C1,inactive,–
O=C(O)COc1ccc(Cl)cc1Cl,inactive,–
CCC(C)(C)C(=O)OC1=C(c2ccc(Cl)cc2Cl)C(=O)OC12CCCCC2,inactive,–
O=C1c2ccccc2C(=O)N1SC(Cl)(Cl)Cl,inactive,–
O=C(O)C(F)(F)C(F)(F)C(F)(F)C(F)(F)C(F)(F)C(F)(F)C(F)(F)F,inactive,–
